Data from PubChem BioAssay (NCATS).
Inconclusive results are not listed. Activity calls are given as the source filed them. The call rests on the fitted dose curve; in most records, active means well fitted inhibition curve with a large enough effect; inconclusive means small, poorly fitted or top-dose-only effect; inactive means flat fitted curve, though single readings scatter.

Columns and labels:
Assay in all cases: Cytotoxic Profiling of Annotated Libraries Using Quantitative High-Throughput Screening (AID 1296008); further: nearly all actives have a fitted effect of over 60% in size
Conditions in all cases: Five cell lines viability, CellTiter-Glo ATP luminescence, 48-72 h; max response: active compounds read low
[1] = tested on: CRL-7250
Procedure, shortened: (§1)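 Cells exposed to compounds for 48 or 72 hr at 37 degrees Celsius. Viability read as ATP-coupled luminescence with CellTiter-Glo after 10 min at room temperature.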

[2] = tested on: HEK293
Procedure, shortened: as §1

[3] = tested on: HaCat
Procedure, shortened: as §1

[4] = tested on: KB-3-1
Procedure, shortened: as §1

[5] = tested on: NIH3T3
Procedure, shortened: as §1

Measured: max response
On the % scale 0 is the no-effect control and ±100 the full control effect.

CC1=C2C[C@@]3(C)C(CCC[C@@H]3C)C(O)C2(O)OC1=O (stereo not given in full)
inactive: [1] -37.7% | [2] -7.76% | [3] | [4] -14% | [5] -21.1%

C/C=C(/C)C(=O)OC1CC(C)(C)CC2C3=CCC4C5(C)CCC(OC6OC(C)C(OC7OC(C(=O)O)C(O)C(OC8OC(CO)C(O)C(O)C8OC8OC(CO)C(O)C(O)C8O)C7O)C(O)C6O)C(C)(C)C5CCC4(C)C3(C)C(OC(=O)/C=C/C=C/C=C/CCC)C(OC(C)=O)C12CO (stereo not given)
inactive: [1] 3.68% | [2] 2.77% | [3] | [4] | [5]

COCCN1CCC(C(=O)NO)(S(=O)(=O)c2ccc(Oc3ccc(OC(F)(F)F)cc3)cc2)CC1
inactive: [1] -0.582% | [2] -3.44% | [3] | [4] | [5]

CC1=CC(=O)CC(C)(C)C1CCC(C)O[C@@H]1O[C@H](CO)[C@@H](O)[C@H](O)[C@H]1O (stereo not given in full)
inactive: [1] | [2] 3.44% | [3] | [4] 5.09% | [5] 0.902%

COC1OC(OC)C(O)(CCC2(C)C(C)CCC3(C)C2CC(O)C(O)C32CO2)C1O (stereo not given)
inactive: [1] -2.11% | [2] 1.57% | [3] | [4] 5.15% | [5]

C/C=C(\C)C(=O)OC[C@H]1O[C@@H](O[C@H]2[C@@H](O[C@H]3O[C@H](CO)[C@@H](O)[C@H](O)[C@H]3O[C@@H]3O[C@H](CO)[C@@H](O)[C@H](O)[C@H]3O)O[C@H](COC(=O)/C(C)=C/C)[C@@H](O)[C@@H]2O)[C@H](O)[C@@H](O)[C@@H]1O
inactive: [1] | [2] -5.43% | [3] | [4] -3.26% | [5] 3.7%

C/C=C1\[C@H](O[C@@H]2O[C@H](CO)[C@@H](O)[C@H](O)[C@H]2O)OC=C(C(=O)O)[C@H]1CC(=O)OCCc1ccc(O)cc1
inactive: [1] -6.03% | [2] -5.51% | [3] | [4] -0.266% | [5]

CC(=O)OC1CC(=O)C2(C)C3CC4=C(OC(C)CC4=O)OC3(C)CCC2C1(C)C (stereo not given)
inactive: [1] | [2] 2.23% | [3] | [4] | [5] 1.19%

CC1=C2CC(=O)C(C)CC/C=C(\C)CC2(O)OC1=O (stereo not given)
inactive: [1] -4.8% | [2] 0.476% | [3] 2.42% | [4] 3.81% | [5]

CC(C)=CCC(O)[C@](C)(O)C1[C@H](O)C[C@@]2(C)C3CC=C4C(C[C@H](O)[C@@H](O[C@@H]5O[C@H](CO)[C@@H](O)[C@H](O)[C@H]5O)C4(C)C)[C@]3(C)C(=O)C[C@]12C (stereo not given in full)
inactive: [1] 4.58% | [2] -6.78% | [3] -8.01% | [4] | [5]

CCCCS(=O)(=O)NC(Cc1ccc(OCCCCC2CCNCC2)cc1)C(=O)O (stereo not given)
inactive: [1] -1.48% | [2] -14% | [3] 4.29% | [4] 0.365% | [5]

CC(C)C1C(OC(=O)/C=C/c2ccccc2)CC2(C)OC2CCC2(C)OC2C1O (stereo not given)
inactive: [1] | [2] -5.07% | [3] | [4] 9.34% | [5] -5.79%

COC(=O)[C@H](Cc1ccc([N+](=O)[O-])cc1)NC(=O)c1cccc2ccccc12
inactive: [1] -4.16% | [2] | [3] -4.67% | [4] | [5] -1.76%

CCOC(=O)c1ccc(NC2CCCCC2)c(N)c1
inactive: [1] | [2] -10.7% | [3] -10.7% | [4] -6.34% | [5]

CCC(C)C(=O)O[C@H]1[C@@H](O[C@H]2O[C@H](CO)[C@@H](O)[C@H](O)[C@H]2O)O[C@H](CO)[C@@H](O)[C@@H]1O (stereo not given in full)
inactive: [1] -1.24% | [2] -6.33% | [3] | [4] -0.199% | [5] 2.16%

Cc1[nH]c2ccccc2c1CC(=O)N[C@@H](Cc1ccccc1)C(=O)N(C)c1ccccc1
inactive: [1] -9.69% | [2] -12.5% | [3] | [4] | [5] -0.277%

C[C@@H]1O[C@@H](O[C@H]2[C@@H]3C=CO[C@@H](O[C@@H]4O[C@H](CO)[C@@H](O)[C@H](O)[C@H]4O)[C@@H]3[C@@]3(CO)O[C@@H]23)[C@H](O)[C@H](OC(=O)/C=C/c2ccc(O)c(O)c2)[C@H]1O
inactive: [1] 2.8% | [2] 1.13% | [3] | [4] -0.915% | [5]
